This note sets out measurements from ChEMBL document CHEMBL1157539, “Thousands of chemical starting points for antimalarial lead identification” (Nature, 2010).

In general, Inhibition refers to the share of the control response that was lost under treatment. Low readings indicate little suppression, high ones strong suppression.

For this assay, the system named is Plasmodium falciparum. In words: GSK_TCMDC: Inhibition of Plasmodium falciparum 3D7 in whole red blood cells, using parasite LDH activity as an index of growth. Test compounds present at 2uM. Type of assay: functional.
In the case of `COc1ccc2nc3cc(Cl)ccc3c(NCCCCCCNc3c4ccc(Cl)cc4nc4ccc(OC)cc34)c2c1.Cl.Cl.Cl.Cl`, the Inhibition is reported as 96%.

`O=C(C1COc2ccccc2O1)N(CCCn1ccnc1)Cc1csc(-c2ccc(CNCc3ccccc3)cc2)n1.O=C(O)C(F)(F)F` (stereo not given) registered an Inhibition of 100%.

In the case of `COc1ccc(CN(C)CCCc2ccc(NC(=O)Cc3ccc4nc(-c5ccccc5)ccc4c3)cc2)cc1OC`, the Inhibition is listed as 98%.

In turn, `CC(=O)c1cccc(S(=O)(=O)NCCCNc2nc3cc(C)cc(C)c3cc2C#N)c1` registered an Inhibition of 95%.

Turning to `COc1cccc(NC(=O)c2cc(Br)cc(N3CCN(c4ccncc4)CC3)c2)c1.O=C(O)C(F)(F)F`, the Inhibition is given as 100%.

Turning to `CN1CCN(c2ccnc3ccc(NC(=O)Nc4ccc(Cl)c(Cl)c4)cc23)CC1`, the Inhibition was determined as 97%.

For `CCCNCc1ccc(-c2ccc(CN(Cc3cnc(C)cn3)C(=O)/C=C/c3ccccc3C)cc2)nc1.O=C(O)C(F)(F)F`, the Inhibition came out at 95%.

In turn, `OC(CNCc1ccccc1OCc1ccccc1)c1cccc(Cl)c1` (stereo not given) showed an Inhibition of 100%.

As for `Cc1cc(N[C@@H](CC(C)C)C(=O)Nc2ccccc2)nc(NCCc2ccc(F)cc2)n1.O=C(O)C(F)(F)F`, the Inhibition is listed as 100%.

As for `COc1c(C2CCN(CCCCNC(=O)c3noc(-c4ccc(C#N)cc4)n3)CC2)ccc2c1CCCC2`, the Inhibition is 99%.

`COc1ccc(-c2cccc(NC(=O)c3cccc(C#N)c3)c2)cc1CN1CCNCC1.O=C(O)C(F)(F)F` returned an Inhibition of 100%.

With `CCNc1cc(C(=O)N[C@@H](Cc2ccccc2)[C@H](O)CN[C@H](C)c2ccccc2)cc(N2CCCC2=O)c1`, the Inhibition is recorded as 97%.

`Cl.Clc1ccc(OCCC2CCN(CCCCCCCN3CCC(CCOc4ccc(Cl)c(Cl)c4)CC3)CC2)cc1Cl` showed an Inhibition of 99%.

`COc1cc(Cc2cnc(N)nc2N)cc(OCCCOc2ccccc2)c1OC` yielded an Inhibition of 94%.

Turning to `COc1ccc2nc(N3CCN(C(=O)OC(C)(C)C)CC3)nc(NCCCc3ccccc3)c2c1`, the Inhibition stood at 100%.

Molecule `CN1CCCN(Cc2cccc(-c3cccc(NS(=O)(=O)c4cccc5cccnc45)c3)c2)CC1.O=C(O)C(F)(F)F` showed an Inhibition of 97%.

Molecule `Cl.N=C1C=C(N)C(=O)c2ccccc21` displayed an Inhibition of 81%.

Regarding `COc1ccc(CNc2nc(NCc3ccc(C(F)(F)F)cc3)c3cc(OC)c(OC)cc3n2)cc1OC`, the Inhibition is 100%.

As for `O=C(/C=C/c1ccc(I)cc1)NCCCCCN1CCC(c2c[nH]c3ccccc23)CC1`, the Inhibition is given as 95%.

The molecule `COc1ccc(CCn2c(=N)c(C(=O)NCc3ccccc3)cc3c(=O)n4ccccc4nc32)cc1` yielded an Inhibition of 100%.

`COc1ccccc1N1CCN(C(C(=O)NCc2ccc3c(c2)OCO3)c2ccc3c(c2)OCCCO3)CC1` (stereo not given): the Inhibition is given as 88%.

Turning to `Cc1cc(C(=O)CN2C(=O)NC3(CCCc4ccccc43)C2=O)c(C)n1Cc1ccco1` (stereo not given), the Inhibition is on record as 90%.

In turn, `Cc1cccc(/C=C/C(=O)NC2CCC(N3CCC(c4ccccc4C)CC3)CC2)c1` (stereo not given) displayed an Inhibition of 92%.

`CCN(CC)CC(O)CNc1c2ccc([N+](=O)[O-])cc2nc2cc(OC)c(OC)cc12.Cl` (stereo not given) showed an Inhibition of 100%.

`CCC[C@@H](/C=N/N(C)C(=O)OC(C)(C)C)NC(=O)[C@H](CC(C)C)NC(=O)c1cc2cccc(OC)c2o1` came in with an Inhibition of 88%.

In turn, `O=C(O)C(F)(F)F.c1cc(CNCCN2CCNCC2)cc(-c2ccc(-c3nc4ccccc4[nH]3)cc2)c1` came in with an Inhibition of 98%.

The molecule `O=C(C=Cc1cn(-c2ccccc2)nc1-c1cccs1)N1CCN(c2ccncc2)CC1` registered an Inhibition of 100%.

`Cc1noc(C)c1-c1cccc(CNCc2ccc(-c3cccc(-c4nc5cccc(C)c5[nH]4)c3)cc2)c1.O=C(O)C(F)(F)F`: the Inhibition is 100%.

`Cc1ccccc1C(=O)Nc1cccc(-c2nc3ncccn3c2C)c1` registered an Inhibition of 94%.

In turn, `Cl.Nc1ccc(Nc2ccnc3ccc(C(F)(F)F)cc23)cc1O` came in with an Inhibition of 98%.

On to `CN1CCN(CC(=O)Nc2ccc(-c3csc(-c4nc5ccccc5[nH]4)c3)cc2)CC1`, for which the Inhibition is 99%.

Regarding `O=C(Nc1ccccc1F)NC1CCN(c2ccnc(Nc3ccc(F)cc3)n2)C1` (stereo not given), the Inhibition worked out at 95%.

As to `CCN(CC)C(=O)C1CCCN(c2cc(C)nc(Nc3ccc(Cl)cc3)n2)C1` (stereo not given), the Inhibition came out at 94%.

On to `CN(c1ccc(NC(=O)Nc2cc(C(F)(F)F)ccc2F)cc1)c1ccnc(NCCN2CCOCC2)n1.O=C(O)C(F)(F)F`, for which the Inhibition was found to be 97%.

For the molecule `O=S(=O)(Nc1cccc(CCN2CCC(N3CCCCC3)CC2)c1)c1ccc(Cl)cc1`, the Inhibition amounted to 94%.

`CN(C)CCNC(=O)c1csc(Nc2ccc(Cl)c(Cl)c2)n1`: the Inhibition is listed as 100%.

The molecule `SC(=Nc1ccc2c(c1)OCCO2)NN=Cc1ccccn1` gave an Inhibition of 82%.

The molecule `CN(C)CCOc1cc(NC(=O)Nc2ccc(-c3ccncc3)c(Cl)c2)ccc1I` returned an Inhibition of 100%.

On to `O=C(Nc1cccc(-c2ccc(-c3nc4cc(C(F)(F)F)ccc4[nH]3)cc2)c1)c1c[nH]cn1`, for which the Inhibition is on record as 91%.

In turn, `Cc1cc(C(F)(F)F)n2nc(C(=O)N(Cc3cncn3Cc3cccc(F)c3)CC3CC3)cc2n1` displayed an Inhibition of 100%.
